Source: PubChem BioAssay
A549 tox = kills or reduces viability of A549 cells in Nrf2 counter-screen; AID 504648; Potency, µM (series often up to 46 µM), without a hit: top-dose activity change, negative = cytotoxicity, most hits filed as inhibitors; 0.16% of 390,000 active; A549 ARE-Fluc cells, CellTiter-Fluor viability, 18-24 h; also: potency is read from the fitted curve at half-maximal effect; % is scaled to controls: 0 for no effect and ±100 for the full control effect
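Cytotoxicity counterscreen: CellTiter-Fluor fluorescence was measured in A549 ARE_Fluc cells after 18-24 h of compound exposure in a concentration series. The subsequent BugLite luminescent read reports ARE-luciferase activity.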
Nrf2 block = inhibitors of Nrf2 signaling; A549 ARE-Fluc reporter, luciferase luminescence, 18-24 h; Potency, µM (doses to about 46 µM), inactives show at the highest dose activity change, negative = inhibition, actives largely listed as inhibitors; 2.1% of 360,000 active; also: potency is read from the fitted curve at half-maximal effect; % is scaled to controls: 0 for no effect and ±100 for the full control effect; nearly all actives have a fitted effect of over 60% in size
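Two sequential reads on A549 ARE_Fluc cells exposed to compound for 18-24 h: a CellTiter-Fluor fluorescence read for viability, then a luciferase luminescence read for Nrf2/ARE activity.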
Nrf2 activator = activates Nrf2 signaling. 0.31% of 410,000 active. AID 624171. AREc32 ARE-luciferase reporter (MCF7-derived line), luminescence, 24 h. Potency, µM (series often up to 46.1 µM), inactives show at the top dose activation, hits mostly activators; also: potency is read from the fitted curve at half-maximal effect; % of control where 0% means no effect; nearly all actives have a fitted effect of over 65% in size
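Luciferase luminescence (Steady-Glo, 30 min at room temperature) served as the read-out of ARE activation in AREc32 cells treated with compounds for 24 hr at 37 deg C.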
TCR act = activates T cell receptor signaling; Potency, µM (series often up to 9.22 µM), inactives show at the top dose activation of IL-2 secretion, most hits filed as activators; primary human leukocytes, anti-CD3, IL-2 HTRF, 48 h; 330,000 tested, under 10 active; also: % of control where 0% means no effect
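Primary human leukocytes were stimulated with a-CD3 beads plus compounds for 48 hr without co-stimulation; secreted IL-2 was quantified by HTRF using a-IL-2-K (europium cryptate) and a-IL-2-d2, excited at 320nm with acceptor emission read at 665nm.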
CCT modulator = changes cytosolic chaperonin activity | purified chaperonin ATPase assay, HTRF ADP detection, 30 min | activity change, % (test concentration not listed), hits read low | 0.3% of 360,000 active | AID 651819; in the data active = activity change below about -30%; also: % is scaled to controls: 0 for no effect and ±100 for the full control effect
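TRiC at 40 or 20 nM final (batch-dependent) in 30 mM Tris pH 7.4, 100 mM KCl, 5 mM MgCl2, 1 mM DTT, with compound at single 76 uM and 10 uM ATP, 30 min at 37 deg C. ADP detected by HTRF Transcreener, 665/615 ratio.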
A-T KAP1 phos = potential ataxia-telangiectasia treatments restoring KAP-1 phosphorylation. 0.19% of 320,000 active. AID 485349. F2112 A-T fibroblasts, KAP-1 phosphorylation AlphaLISA; neocarzinostatin DNA damage 30 min before lysis. Potency, µM (titrated, usually from 57.5 µM), for inactives: at the top dose activation, hits mostly activators; also: potency is read from the fitted curve at half-maximal effect; % of control where 0% means no effect; nearly all actives have a fitted effect of over 45% in size
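hTERT-immortalized A-T patient fibroblasts (F2112), 500 cells/well in OPTI-MEM, 1% FBS, got compounds for 60 min, then NCS for 30 min at 37C. Lysates were then assayed for phospho-KAP-1 by AlphaLISA (anti-pKAP1 donor, anti-KAP1 acceptor beads), 6 hr at 25C.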
Active calls of the source: *; u = inconclusive; x = no result given; [ ] = dose if it differs, or a comment. Compounds with a hit are over-represented: about 2.6% of the library has one in this group of screens. Unless noted, calls follow the shape of the dose curve; as a rule, active = well fitted curve in the direction sought with a large enough effect; inconclusive = small, poorly fitted or top-dose-only effect, or another doubt; inactive = no such curve, though single readings can be large; an effect the other way counts as inactive or inconclusive.

SMILES	A549 tox	Nrf2 block	Nrf2 activator	TCR act	CCT modulator	A-T KAP1 phos
NNc1nc(-c2ccccc2)cc(-c2ccccc2O)n1	12%	u	0%	1%	-3	-1%
COc1ccc(CCNC(=O)c2cc(-c3ccccc3)nc3ccccc23)cc1OC	-5%	-16%	-1%	x	x	x
O=C(Nc1nc2c(s1)CCCC2)c1ccc(S(=O)(=O)N2CCCc3ccccc32)cc1	-18%	18µM*	8%	1%	-1	2%
Cc1cc(-c2nnc(SCC(=O)Nc3ccc(C(F)(F)F)cc3)n2C)no1	-14%	23µM*	1%	2%	-1	1%
N=c1nc2n(cc1F)C1OC(CO)C(O)C1O2 (stereo not given)	u	0.13µM*	0%	6%	-48*	x
Cc1cnc(C(=O)Nc2ccc(OC(F)(F)F)cc2)cn1	-16%	-27%	2%	x	0	1%
Cc1ccc(Cn2c(=O)n(-c3cccc(C(F)(F)F)c3)c(=O)c3c(C)c(C)sc32)c(C)c1	-1%	1%	-1%	x	x	x
COc1ccc(CNC(=O)CN(C(=O)c2csnn2)c2ccc(C(C)=O)cc2)cc1	0%	10%	3%	-5%	-40*	-2%
COc1ccc(CNC(=O)c2cnc3sc(N4CCCC4)nn3c2=O)c(OC)c1	-2%	12%	3%	x	x	x
CCOC(=O)c1c(C)oc2c1c(CN1CCN(C(=O)OCC)CC1)c(O)c1ccccc12	4%	10%	26%	-6%[46.1 µM]	-3	32µM*
CC(=O)c1c(C)[nH]c(C(=O)OCC(=O)c2c(N)n(CC(C)C)c(=O)n(C)c2=O)c1C	-2%	18µM*	7%	x	0	0%
COc1ccc(CNC(=O)C(NC(C)=O)C(=O)Nc2ccc(C(C)C)cc2)cc1 (stereo not given)	2%	-6%	2%	-1%	-41*	-2%
CCN(CC(=O)Nc1ccc(OC)cc1)C(=O)c1cccc(S(=O)(=O)N2CCN(c3ccccc3)CC2)c1	x	x	1%	x	-1	x
O=[N+]([O-])c1cccnc1N1CCC(c2cc(-c3cccc(C(F)(F)F)c3)n[nH]2)CC1	u	21µM*	-1%	-3%	-3	-6%
O=C(c1ccc(S(=O)(=O)NCC2CCCO2)cc1)N1CCc2ccccc21 (stereo not given)	-22%	26µM*	-1%	3%	-2	-4%
Cc1ccc(NS(=O)(=O)c2cc3c(cc2/C=C/c2ccccc2)NC(=O)CO3)cc1C	1%	4%	x	x	x	x
COc1ccc(CNC(=O)Cn2c(=O)nc(-c3ccccc3F)c3cc(Cl)ccc32)cc1OC	16µM*	x	0%	x	x	x
CCN(CC)S(=O)(=O)c1cc(NC(=O)Cc2n[nH]c(=O)c3ccccc23)ccc1C	-12%	26µM*	0%	8%	0	12%
COCCn1c(SCC(=O)/C=C2\N(C)c3ccccc3C2(C)C)nnc1-c1ccncc1	-27%	23µM*	-1%	2%[46.1 µM]	1	-2%
Cc1nn2c(CN(C(=O)COc3ccccc3)c3ccccc3)nnc2c2ccccc12	-14%	-20%	1%	5%[46.1 µM]	-1	-4%
O=C1N(Cc2cccnc2)C[C@@H]2C[C@@H](c3cccc(OC4CCCC4)c3)N3CCC[C@@]123	5%	-3%	0%[9.22 µM]	1%	-51*	-2%
O=C(Cn1c(=O)n(Cc2nc(-c3ccccc3)no2)c(=O)c2ccccc21)Nc1cccc(Cl)c1	-11%	-14%	-1%	x	x	x
CNC(=O)c1ccsc1NC(=O)c1ccc(S(=O)(=O)N2CCCc3ccccc32)cc1	-10%	18µM*	0%	3%	0	-12%
COc1ccc(C(=O)NCc2ccc3c(c2)CCN3C(=O)c2cccc(C)c2)cc1OC	1%	x	0%	x	x	x
CC1=CC(C)(C)n2c(O)c(N=N)c3c(C)c(C)cc1c32	-3%	2%	1%	-3%	-8	19%
SMILES	A549 tox	Nrf2 block	Nrf2 activator	TCR act	CCT modulator	A-T KAP1 phos
CCN(Cc1ccccc1)C(=O)c1sc2nc3n(c(=O)c2c1C)CCCC3	-13%	23µM*	0%	x	x	x
CN(C)CCCN(C(=O)COc1ccc(Cl)cc1)c1nc2cc3c(cc2s1)OCO3	0%	-9%	5%	11%	-35*	-3%
CCOc1ccc(S(=O)(=O)NCc2cccnc2)cc1NC(=O)c1ccccc1F	-15%	-4%	-1%	-1%	-2	3%
O=c1cc(N2CCN(c3ccccc3)CC2)[nH]c(=O)n1C1CCCCC1	u	-6%	1%	-6%	0	4%
CC(=O)OC[C@]12CC[C@H]3[C@@](C)(CC[C@H]4C(C)(C)CCC[C@]34C)[C@@H]1C[C@@H](C1=CC(=O)O[C@@H]1OC(C)=O)O2	x	x	x	x	x	-1%
CCCCCn1c(=N)n(CC(O)COc2cccc(C)c2)c2ccccc21 (stereo not given)	-16%	-12%	-4%	x	x	x
O=C1C(=Cc2cccc(Cl)c2)CCc2ccccc21	x	x	u	x	0	x
COc1ccc(OC)c(-n2nnnc2SCC(=O)Nc2ccc3c(c2)OCCO3)c1	-12%	-15%	0%	7%	-6	5%
CC1(C(=O)NS(=O)(=O)C2CC2)CCN(C(=O)c2cccc(OC(F)(F)F)c2)C1 (stereo not given)	x	x	0%	x	-1	x
CCOc1ccc(CN(C)Cc2cc(=O)oc3c(C)c(C)ccc23)cc1OC	-16%	16µM*	3%	2%	-1	x
N=c1c2c(n(Cc3ccc(Cl)cc3)c3c1CCC3)CCC2	-4%	u	0%	-3%	0	3%
CCN(C(=O)Cn1nnc2sc(-c3ccccc3)cc2c1=O)c1cccc(C)c1	11%	26%	4.5µM*	x	x	x
c1ccc2c(-c3nc(-c4ccncc4)no3)cccc2c1	19%	u	25%	x	-2	32%
COc1ccc(NC(=O)C2CCN(S(=O)(=O)c3cn(C)cn3)CC2)cc1Cl	-7%	x	0%	x	x	x
Cc1noc(C)c1C(=O)Nc1ccccc1N1CCCC1	1%	1%	0%	8%	-1	-3%
CCOc1ccc(C(=O)Nc2cnn(Cc3ccc(Cl)c(Cl)c3)c2)cc1	u	23µM*	2%	-6%	-1	3%
CNC(=O)COC(=O)/C=C/c1ccco1	3%	-18%	24%	-6%	-7	-2%
COc1cccc(N2CCN(C(=O)CCc3nnc4ccc(N5CCCC5)nn34)CC2)c1	0%	-6%	0%	-53%	-42*	5%
COc1cc(Cl)c(C)cc1NC(=O)c1c(C)oc2nc(C)nc(N3CCCC3)c12	-5%	u	0%	x	x	x
Cc1c(CN(C)C(=O)c2cc(-c3ccccc3)nc3ccc(Br)cc23)cnn1C	0%	9.2µM*	-1%	x	x	x
